Rows were chosen to be rich in hits. Some 4.3% of all compounds tested hit in one or more screens of this group.
HSF1 inh: HSF1 inhibitors in luciferase reporter cells, primary screen, cell-based, NIH3T3, luminescence. activity change, negative = inhibition, % at 7.5 µM (by protocol). hit rate 0.77% among 300,000. NIH3T3-HGL HSE-luciferase, MG132-induced, luminescence 8 h; active compounds read low. AID 2098, 2009;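 active means more than half of replicate wells show activity change below -50%, luminescence cut by over half; inconclusive means some wells, but at most half, below -50%; inactive means no replicate well below -50%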;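 further: luciferase reports HSF-1 transcriptional activity via heat shock element; 0% = median of DMSO wells and -100% = zero luminescence signal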
Wnt act: Wnt/beta-catenin pathway activators, primary screen, cell-based, plate reader, single point | Wnt/beta-catenin reporter cell assay, activator | activation, % at 9.35 µM | hit rate 1.2% among 300,000 | AID 743398, 2014; in the data active means activation above about 30%, passing the limit was not always enough; inconclusive means no clear call, values can overlap the other calls;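 further: 0% = neutral control wells and 100% = positive control wells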
SMARCA2 act: SMARCA2 (BRM) function activators, primary screen, cell-based, luminescence, high throughput; MG213 cells, MMTV-luciferase reporter, dexamethasone, overnight; activation, % at 9.1 µM; hit rate 1% among 370,000; AID 652017, 2013; in the data active means activation above about 7.8%;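 further: 0% = vehicle wells and 100% = reference activator wells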
HSF-1 act: HSF-1 activators, primary screen, NIH3T3-HGL cells, MG132 stress, luminescence, single point. NIH3T3-HGL HSF-1 luciferase reporter, 8 h; 100% = twice DMSO control signal. activation, % at 9 µM. hit rate 1.7% among 300,000;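 active means mean replicate activation of at least 50% with a set share of replicates each reaching 50%; inconclusive means only one of those two conditions met; inactive means mean below 50% and too few replicates reaching it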;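 further: 0% = median of the neutral control wells and 100% = twice that signal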
MITF TRPM1 HTS: activators of MITF-driven TRPM1 promoter reporter, primary screen, cell-based, SK-MEL-5, luciferase, single point. SK-MEL-5 TRPM1-promoter luciferase, 24 h; % of positive control, neutral wells = 0. activation, % at 12.5 µM. hit rate 0.75% among 300,000;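 active means mean activation of at least 80% with every replicate also reaching 80%; inconclusive means mean reaches 80% but some replicate falls short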;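 further: 0% = neutral control wells and 100% = parthenolide positive control wells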
esBAF inh: Bmi1 luciferase reporter increase in mESCs, primary screen, esBAF inhibitor project, mouse ES cells, Bmi1 luciferase knock-in, single point. reporter increase, % at 12.5 µM. hit rate 2% among 350,000. 24 h; 100% = twice the neutral-well signal. AID 602393, 2012; in the data active means activation above about 40%; inconclusive means no clear call, values can overlap the other calls;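 further: 0% = median of the plate's neutral control wells and 100% = double that signal; a rise in the Bmi1 reporter signal indicates esBAF inhibition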
The depositor's hits bear a star.

For C[C@@H]1CCCCO[C@H](CN(C)Cc2ccc(C(F)(F)F)cc2)[C@@H](C)CN([C@@H](C)CO)C(=O)c2cc(NS(C)(=O)=O)ccc2O1 the results were esBAF inh -3.
`O=C(/C=C/c1ccccc1)NC(=S)Nc1ccc(CN2CCOCC2)cc1` gave HSF1 inh 38, Wnt act -3, SMARCA2 act 0, HSF-1 act 73* and MITF TRPM1 HTS 1.
Screening Cn1cc(CNC(=O)c2cc(COc3ccc4c(c3)CCCC4)on2)cn1 returned HSF1 inh 4, Wnt act 1, SMARCA2 act -2, HSF-1 act 21, MITF TRPM1 HTS 6 and esBAF inh 4.
For COc1cc(/C=N/Nc2nc3ccccc3o2)cc(OC)c1O the results were HSF1 inh 14, SMARCA2 act 0, HSF-1 act 12 and esBAF inh 14.
Screening CC(C)C(=O)N1CCN(CCN2C(=O)c3cccc4cccc(c34)C2=O)CC1 returned HSF1 inh 7, Wnt act -5, SMARCA2 act -2, HSF-1 act 17, MITF TRPM1 HTS 2 and esBAF inh -2.
Cc1ccc(S(=O)(=O)N(C)C[C@H]2Oc3ccc(NC(=O)Nc4cccc5ccccc45)cc3C(=O)N([C@@H](C)CO)C[C@@H]2C)cc1 was read as esBAF inh 3.
`Cc1ccc(NC(=O)N2CCc3ccccc32)cc1` gave HSF1 inh 40, Wnt act 18, SMARCA2 act 4, HSF-1 act 63* and MITF TRPM1 HTS 6.
`O=C(C[C@H]1CC[C@@H](NC(=O)Nc2ccc(C(F)(F)F)cc2)[C@@H](CO)O1)NCc1cc(F)cc(F)c1` gave esBAF inh 4.
`C[C@@H]1CN([C@@H](C)CO)C(=O)c2cccc(NS(=O)(=O)c3ccc(Cl)cc3)c2O[C@@H]1CN(C)Cc1ccc(Cl)c(Cl)c1` gave esBAF inh -6.
`O=C(CNC1CCCCC1)Nc1cccc([N+](=O)[O-])c1` gave HSF1 inh 2, Wnt act 1, SMARCA2 act -3, HSF-1 act -10 and esBAF inh 6.
C/C(=N\NC(=O)c1nn(C)cc1Br)c1ccncc1 was read as HSF1 inh 2, Wnt act 4, SMARCA2 act 1, HSF-1 act 4 and MITF TRPM1 HTS -1.
For CSc1ccccc1OCc1cc(C(=O)N2CCN(c3ccccc3)CC2C)no1 (stereo not given) the results were HSF1 inh 35, Wnt act 17, SMARCA2 act 2, HSF-1 act 39, MITF TRPM1 HTS 44 and esBAF inh 54*.
Screening COCCCNC(=O)Cc1ccc(S(=O)(=O)N2CCOCC2)s1 returned Wnt act 55*, SMARCA2 act 1, MITF TRPM1 HTS -2 and esBAF inh 1.
Screening Cc1cc(Cl)ccc1OCC(=O)Nc1ccccc1CO returned HSF1 inh 6, Wnt act 17, SMARCA2 act 1, HSF-1 act 20, MITF TRPM1 HTS 37 and esBAF inh 42*.
Screening C[C@H]1CN([C@@H](C)CO)S(=O)(=O)c2ccc(-c3cccc(F)c3)cc2O[C@H]1CN(C)S(C)(=O)=O returned esBAF inh 1.
`Cc1ccc(-c2csc3nc[nH]c(=O)c23)c(C)c1` gave HSF1 inh 45, Wnt act 4, SMARCA2 act -1, HSF-1 act 95*, MITF TRPM1 HTS 6 and esBAF inh -1.
Screening Cn1cc([N+](=O)[O-])c(C(=O)Nc2ccc(Br)cn2)n1 returned HSF1 inh 60, SMARCA2 act -2, HSF-1 act 53*, MITF TRPM1 HTS 6 and esBAF inh 29.
O=C(Nc1ccccc1)N1CCCCN2[C@@H](CO)[C@@H](c3ccc(-c4ccncc4)cc3)[C@@H]2C1 was read as esBAF inh -11.
For Cc1ccc(S(=O)(=O)Nc2ccc3c(c2)C(=O)N([C@@H](C)CO)C[C@@H](C)[C@H](CN(C)Cc2ccc(C(=O)O)cc2)OCCCC[C@H](C)O3)cc1 the results were esBAF inh -1.
Screening CC(C)(C)c1ccc(C(=O)NCc2cccnc2)cc1 returned HSF1 inh 3, Wnt act -12, SMARCA2 act 0 and HSF-1 act 2.
CCn1cc(Br)c(C(=O)Nc2ccc(Cl)c(Cl)c2)n1 was read as HSF1 inh 18, SMARCA2 act -4, HSF-1 act 45, MITF TRPM1 HTS 58 and esBAF inh 65*.
Screening c1cncc(-c2noc(-c3cccc4ccccc34)n2)c1 returned HSF1 inh 19, Wnt act 16, SMARCA2 act 0, HSF-1 act 17, MITF TRPM1 HTS 54 and esBAF inh 58*.
For Cc1csc(C(C#N)C(=O)c2cc3ccccc3o2)n1 (stereo not given) the results were HSF1 inh -17, Wnt act 25, SMARCA2 act 3, HSF-1 act -16, MITF TRPM1 HTS 62 and esBAF inh 46*.
For O=C(C[C@H]1CC[C@@H]2[C@H](COC[C@H](O)CN2CCC(F)(F)F)O1)NCC1CCCCC1 the results were esBAF inh 2.
Screening C[C@@H](CO)NC(=O)c1ccc2c3n(nc2c1)-c1ccc(Cl)cc1CO3 returned HSF1 inh 15, Wnt act 47*, SMARCA2 act 5, HSF-1 act 26, MITF TRPM1 HTS 102* and esBAF inh 81*.
COc1ccc(Cl)cc1NC(=O)c1ccc2c(SCC(=O)O)c3c(nc2c1)CCCC3 was read as HSF1 inh 15, Wnt act 2, SMARCA2 act -1, HSF-1 act 29, MITF TRPM1 HTS 5 and esBAF inh -2.
`O=C(C[C@H]1C[C@H]2c3cc(NC(=O)c4ccc5c(c4)OCO5)ccc3O[C@H]2[C@H](CO)O1)NCc1ccc(Cl)cc1` gave esBAF inh 11.
O=C(CSc1c2c(nc3cc(Cl)ccc13)CCCC2)NCCN1CCOCC1 was read as HSF1 inh 43, Wnt act 0, SMARCA2 act 1, HSF-1 act 65* and MITF TRPM1 HTS -7.
`O=C(Nc1ccc(Cl)cc1Cl)c1ccc2c(=O)n3c(nc2c1)CCC3` gave HSF1 inh 27, Wnt act 42*, SMARCA2 act 5, HSF-1 act 37, MITF TRPM1 HTS inconclusive and esBAF inh 43*.
CN1[C@@H]2c3ccc(-c4ccccc4)c(=O)n3C[C@@H]2[C@@H](CO)[C@@H]1C(=O)Nc1ccccc1 was read as esBAF inh -3.
Cc1ccc(CNC(=O)Cn2ccc3ccccc3c2=O)o1 was read as HSF1 inh 13, SMARCA2 act -3, HSF-1 act 64* and MITF TRPM1 HTS 0.
For C[C@H](CO)N1C[C@H](C)[C@@H](CN(C)C(=O)C2CCCCC2)Oc2ncc(C#Cc3cccc(F)c3)cc2C1=O the results were esBAF inh -9.

Bioassay records: PubChem, several laboratories
